Assay results published in PubChem BioAssay.
Values without a mark were called inactive. The rule behind the calls is not given here.

The molecules below were run on Aerobactin synthetase IucA (Klebsiella pneumoniae hvKP1) (assay: IucA enzyme inhibition, primary screen, biochemical, Spectrum library (AID 1346200;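 note: 100% = wells without compound and 0% = wells lacking enzyme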)). Conditions: malachite green pyrophosphate, A620, at 8 µM, hits give low values.

SMILES	activity remaining
O=C(/C=C/c1ccc(O)cc1)c1ccccc1O	109%
N#Cc1ccc2c(c1)N(CCCN1CCC(O)CC1)c1ccccc1S2	111%
O=C1CC(c2ccc(O)cc2)Oc2ccccc21 (stereo not given)	92%
CC(C)c1ccc2c(c1)CCC1[C@](C)(CN)CCC[C@]21C (stereo not given in full)	111%
CCCCCCc1ccc(O)cc1O	124%
CCn1cc(C(=O)O)c(=O)c2cc(F)c(N3CCNCC3)cc21	115%
NC[C@@H]1O[C@H](O[C@@H]2[C@@H](CO)OC(O[C@@H]3[C@@H](O)[C@H](N)C[C@H](N)[C@H]3OC3O[C@H](CN)[C@@H](O)[C@H](O)[C@H]3N)[C@@H]2O)[C@H](N)[C@@H](O)[C@@H]1O (stereo not given in full)	99.1%
CC(=O)CC(=O)CCC(=O)O	102%
COc1ccc2c(c1OC)OC[C@@H](c1ccc(OC)c(OC)c1OC)C2	95.9%
NC(N)=NCCC[C@@H](NC(=O)[C@@H](N)Cc1ccc(O)cc1)C(=O)O	110%
O=C1c2ccccc2C(=O)c2c1ccc(O)c2O	112%
C[C@]12CCC(=O)C=C1CCC1C2[C@@H](O)C[C@@]2(C)C1CC[C@]2(O)C(=O)CO (stereo not given in full)	113%
COC(=O)Nc1nc2ccc(Sc3ccccc3)cc2[nH]1	114%
Cc1ccc(S(=O)(=O)NC(=O)NN2CC3CCCC3C2)cc1 (stereo not given)	121%
Oc1ccc([C@H]2Oc3cc(O)cc(O)c3C[C@H]2O)cc1	113%
CC(=O)O[C@H]1C[C@@H](OC(C)=O)C(C)(C)C2C[C@@H](OC(C)=O)[C@]3(C)C([C@H](OC(C)=O)C[C@@]4(C)[C@H](c5ccoc5)OC(=O)[C@H]5O[C@]543)[C@]21C (stereo not given in full)	104%
Nc1cc(C(Cl)=C(Cl)Cl)c(S(N)(=O)=O)cc1S(N)(=O)=O	104%
CCCc1cc(OC)c2c(c1)OCO2	106%
Nc1ccccc1C(=O)CC(N)C(=O)O (stereo not given)	118%
O=c1oc2ccccc2cc1O	110%

SMILES	activity remaining
CC(=O)N1CCCC1C(=O)O (stereo not given)	106%
CC(C(=O)O)c1cccc(Oc2ccccc2)c1 (stereo not given)	118%
NCC(=O)CCC(=O)O	77.6%
C[C@H](CC(=O)C(O)C(C)(C)O)[C@H]1C(=O)C[C@@]2(C)C3=CCC4C(C)(C)[C@@H](O[C@@H]5OC[C@@H](O)[C@H](O)[C@H]5O)CC[C@@]45C[C@@]35[C@@H](O)C[C@]12C (stereo not given in full)	109%
O=C(/C=C/c1ccc(O)c(O)c1)O[C@@H]1C[C@](O)(C(=O)O)C[C@@H](O)[C@H]1O	103%
CC1=C(/C=C/C(C)=C/C=C/C(C)=C/CO)C(C)(C)CCC1	105%
Cn1c(=O)[nH]c2nc[nH]c2c1=O	79.5%
C[C@@H]1O[C@@H](O[C@H]2[C@H](Oc3cc(O)c4c(=O)cc(-c5ccc(O)cc5)oc4c3)O[C@H](CO)[C@@H](O)[C@@H]2O)[C@H](O)[C@H](O)[C@H]1O	90.6%
C[C@]12CCc3occc3C1CC[C@@]13C[C@@H](CCC12)[C@@](O)(CO)C3 (stereo not given in full)	93.4%
Cc1[nH]ccc2c1[nH]c1cc(=O)ccc12	118%
CO[C@@]1(NC(=O)Cc2cccs2)C(=O)N2C(C(=O)O)=C(COC(N)=O)CS[C@@H]21	108%
CC(C)[C@H](N)C(=O)OCCOCn1cnc2c(=O)[nH]c(N)nc21	122%
Cc1c(NC(=O)c2cccnc2)c(=O)n(-c2ccccc2)n1C	85.4%
CCCN(CCC)S(=O)(=O)c1ccc(C(=O)O)cc1	93.6%
COC(=O)[C@@]1(C)CCC[C@]2(C)c3ccc(O)c(C(C)C)c3CCC12 (stereo not given in full)	121%
CCC(C)C(=O)OC1[C@@H]2CC3=C4CC(=O)O[C@@H](c5ccoc5)[C@]4(C)CCC3C(C)(C2=O)[C@@H](CC(=O)OC)C1(C)C (stereo not given in full)	125%
C=C1C(N)CC2CC1C2(C)C (stereo not given)	96.6%
CC(=O)O[C@H]1C[C@@H](OC(C)=O)C(C)(C)C2CC(=O)[C@]3(C)C(CC[C@@]4(C)[C@H](C(=O)O)OC(=O)C5OC543)[C@]21C (stereo not given in full)	122%
CC(C(=O)O)c1ccc(N2Cc3ccccc3C2=O)cc1 (stereo not given)	103%
O=C(O)c1cc(=O)c2c(OCC(O)COc3cccc4oc(C(=O)O)cc(=O)c34)cccc2o1	115%
